Compounds with a hit are over-represented: about 3.2% of the library has one in this group of screens.
Tb PYK inh – inhibitors of Trypanosoma brucei pyruvate kinase | Q57TT1 | TbPYK enzyme, Kinase-Glo Plus ATP luminescence, 45 min | Potency, µM (doses to about 76.8 µM), without a hit: top-dose activity, negative = inhibition, usual class: inhibitors | 410,000 compounds, 0.12% hits | AID 624173; also: nearly all actives have a fitted effect of over 50% in size
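T. brucei PYK with substrate was exposed to pin-transferred compounds across a concentration series, then started with 130 uM ADP (final). After 45 min at room temperature, Kinase-Glo Plus luminescence was read, normalized and curve-fitted.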
AMA1-RON2 inh – inhibitors of Plasmodium falciparum AMA1-RON2 interaction | Potency, µM (top dose mostly 58.2 µM), for inactives: top-dose activity change, negative = inhibition, most hits filed as inhibitors | AID 720542 | 360,000 compounds, 0.2% hits | AlphaScreen AMA1-biotinylated RON2 peptide binding;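 also: 0% = vehicle wells and -100% = peptide control; nearly all actives have a fitted effect of over 45% in size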
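AMA1 (3D7) with his tag at 25 nM final met compounds first, then biotinylated RON2 peptide at 25 nM; detection used donor plus acceptor beads, 10 µg/mL apiece, read by AlphaScreen after 30 min at room temperature.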
Sm TGR inh – S. mansoni TGR enzyme inhibition; Q962Y6; purified TGR, DTNB reduction, TNB absorbance 405 nm; Potency, µM (series often up to 114 µM), inactives show at the highest dose activity change, negative = inhibition, hits mostly inhibitors; 360,000 compounds, 3% hits; AID 485364; also: nearly all actives have a fitted effect of over 60% in size
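First, TGR (20 nM dispensed) and NADPH were mixed with compound. Second, a 15 min room-temperature incubation followed. Third, further NADPH and then DTNB were added to start the reaction. Finally, TNB absorbance was monitored kinetically.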
LmPK inh – inhibitors of Leishmania mexicana pyruvate kinase; Q27686; purified LmPK, Kinase-Glo ATP luminescence, 1 h; Potency, µM (titrated, usually from 57.5 µM), for the others: at the highest dose activity change, negative = inhibition, actives largely listed as inhibitors; 290,000 compounds, 0.37% hits; AID 1721
Target sequence (Q27686 whole entry, looked up): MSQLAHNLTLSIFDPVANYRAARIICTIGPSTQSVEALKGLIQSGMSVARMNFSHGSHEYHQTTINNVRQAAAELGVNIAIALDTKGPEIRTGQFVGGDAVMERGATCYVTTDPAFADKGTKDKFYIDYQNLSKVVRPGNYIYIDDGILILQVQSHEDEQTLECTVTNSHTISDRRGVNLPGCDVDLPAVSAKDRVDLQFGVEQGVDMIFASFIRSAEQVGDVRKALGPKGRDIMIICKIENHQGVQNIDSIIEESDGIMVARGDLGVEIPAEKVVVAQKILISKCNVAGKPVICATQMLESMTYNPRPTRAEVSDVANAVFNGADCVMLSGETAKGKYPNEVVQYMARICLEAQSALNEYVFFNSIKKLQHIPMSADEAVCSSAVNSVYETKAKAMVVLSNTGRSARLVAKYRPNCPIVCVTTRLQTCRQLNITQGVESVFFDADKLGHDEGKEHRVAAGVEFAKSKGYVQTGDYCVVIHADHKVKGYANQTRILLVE
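ATP generated from ADP (0.1 mM) and PEP (0.5 mM) by 0.1 nM LmPK over 1 h at room temperature (pH 7.2 imidazole buffer) was detected by coupled luciferase luminescence. Values were normalized to uninhibited and no-enzyme wells.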
RE007 growth inh – less growth of the S. pombe RE007 Vpr strain | S. pombe RE007 Vpr strain, BacTiter-Glo ATP luminescence, 24 h | Potency, µM (top dose mostly 92.2 µM), for the others: top-dose activity change, negative = less growth, actives largely listed as inhibitors | 360,000 compounds, 0.21% hits; active = well fitted falling curve with a large enough effect; inconclusive = small, poorly fitted or top-dose-only effect; inactive = no such curve, though single readings can be large or run the other way; also: nearly all actives have a fitted effect of over 50% in size
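Fission yeast strain RE007, carrying one chromosomally integrated HIV-1 vpr copy, was seeded at OD 0.01 in PMG+AL medium with 23 nL pinned compound. After 24 h at 30 °C and 99% humidity, viability was read by BacTiter-Glo luminescence.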
The depositor's hits bear a star; ? = inconclusive; nt = no result shown; [ ] = remark or other dose. Unless noted, calls follow the shape of the dose curve; as a rule, active = well fitted curve in the direction sought with a large enough effect; inconclusive = small, poorly fitted or top-dose-only effect, or another doubt; inactive = no such curve, though single readings can be large; an effect the other way counts as inactive or inconclusive. Unless noted, % is scaled to controls: 0 for no effect and ±100 for the full control effect; potency is read from the fitted curve at half-maximal effect.

SMILES	Tb PYK inh	AMA1-RON2 inh	Sm TGR inh	LmPK inh	RE007 growth inh
CCn1c(CCCCc2n[nH]c(=S)n2CC)n[nH]c1=S	-23%	120%	nt	3%	5%
COc1ccc(CCNC(=O)c2cc3sccc3n2Cc2ccc(Cl)cc2)cc1OC	4%	nt	-3%	nt	nt
COc1cccc(N=Cc2c(O)n(Cc3ccco3)c(=O)[nH]c2=O)c1	2%	-5%	25µM*	2%	6%
CCc1ccccc1OCC(=O)Nc1ccc(N2CCCC2)cc1C	-9%	?	16µM*	nt	-28%
Cc1ccc(OCC(=O)OCc2cc(=O)n3nc(C4CCCCC4)sc3n2)cc1C	1%	nt	-6%	nt	nt
COc1ccc(Cl)cc1NC(=O)c1c(NCc2sccc2C)sc2c1CCCC2	?	nt	-1%	nt	nt
O=C1C2C(C(=O)N1/N=C/c1ccc(N3CCCCC3)o1)C1C=CC2C12CC2 (stereo not drawn)	25µM*	8%	4µM*	-9%	0%
COc1ccc(C2C3=C(CCCC3=O)N(CC(=O)O)C3=C2C(=O)CCC3)cc1Br	-2%	-13%	nt	nt	-14%
COc1cccc(C(=O)N(Cc2ccco2)c2c(N)n(Cc3ccccc3)c(=O)[nH]c2=O)c1	-1%	6%	45µM*	nt	-8%
CCCCn1c(CCn2nc(C)c(Br)c2C)n[nH]c1=S	?	34%	-14%	18µM*	14%
COC(=O)C1=C(C)NC(=O)/C1=C\c1cc(C)n(-c2c(C)cccc2C)c1C	-10%	-2%	-34%	0%	-10%
O=C(Nc1ncc([N+](=O)[O-])s1)c1cccs1	?	-6%	-21%	14µM*	28µM*
O=Cc1ccccc1C=O	5%	nt	nt	nt	nt
Cc1cccc(NS(=O)(=O)c2ccc3c(c2)[C@H]2C=CC[C@H]2[C@@H](c2ccc(F)cc2)N3)c1	1%	nt	-4%	nt	nt
O=C(CCS(=O)(=O)c1ccccc1)Nc1ncc([N+](=O)[O-])s1	1%	2%	45µM*	3%	-7%
CCOC(=O)N1CCC(NC(=O)CS(=O)(=O)Cc2nc(-c3ccccc3C)oc2C)CC1	3%	-6%	45µM*	3%	-4%
CN1C(=O)/C(=N\OC(=O)c2ccccc2Cl)c2ccccc21	-3%	1%	?	0%	2%
Cc1ccc(S(=O)(=O)CCC(=O)Nc2ccccc2Cl)cc1	-6%	4%	-3%	-3%	-9%
COc1cc(OC)c(OC)cc1/C=C1\CC(C)C/C(=C\c2cc(OC)c(OC)cc2OC)C1=O (stereo not drawn)	-6%	32µM*	-30%	3%	7%
CCOC(=O)c1[nH]c(C)c(/C(O)=C2\C(=O)C(=O)N(CCN(C)C)C2c2ccc(C)o2)c1C (stereo not drawn)	1%	-2%	28µM*	-5%	-20%
CCOc1ccccc1NC(=O)CSc1ccc(-c2ccco2)nn1	-15%	-14%	18µM*	0%	-7%
Cc1ccc(/C=C/C(=O)O)cc1S(=O)(=O)NCc1cccnc1	-1%	0%	22µM*	-1%	12%
CC(C)c1ccc(C2CC(=O)N3CN(C)CSC3=C2C#N)cc1 (stereo not drawn)	?	5%	-29%	-4%	-13%
O=C(NCCOCCO)C(=O)Nc1c2c(nn1-c1ccc(F)cc1)CSC2	-1%	nt	-18%	nt	nt
COc1ccc(Cc2n[nH]c(=S)n2C)cc1Br	?	9%	32µM*	7%	18%
SMILES	Tb PYK inh	AMA1-RON2 inh	Sm TGR inh	LmPK inh	RE007 growth inh
Cn1c(=O)c2c(nc(SCC(=O)Nc3ccc(F)cc3)n2Cc2ccccc2F)n(C)c1=O	-2%	nt	-5%	nt	nt
O=C(c1cc(F)cc(F)c1)N1CCC(c2nc(-c3ccc(S(=O)(=O)N4CCCC4)cc3)no2)CC1	-10%	nt	-2%	nt	nt
COc1ccc(S(=O)(=O)NCc2cccn2Cc2cccc(C)c2)cc1OC	0%	nt	-1%	nt	nt
CCc1ccc(CNc2ccc(O)cc2)cc1	2%	8%	22µM*	-1%	-3%
CCN(CC)c1ccc(Nc2nc(-c3cccnc3)cs2)cc1	6%	28µM*	4%	-2%	29%
CCOC(=O)c1sc2nc3n(c(=O)c2c1C)CCC(C)CC3 (stereo not drawn)	-27%	-7%	-2%	7%	-16%
COc1ccc2cc(C(=O)C3CCCN(C4CCOCC4)C3)ccc2c1 (stereo not drawn)	6%	7%	0%	2%	-15%
CC1CCN(C(=O)CSc2nnc(NC(=O)Nc3ccccc3)s2)CC1	0%	nt	2%	nt	nt
CC(=O)Nc1cccc(NC(=S)Nc2cccc(Cl)c2Cl)c1	2%	2%	nt	2%	-7%
CCCC(=O)NC(Oc1ccc(Cl)cc1Cl)C(Cl)(Cl)Cl (stereo not drawn)	-2%	-2%	32µM*	-3%	12%
CCOC(=O)c1c(N)n(Cc2ccco2)c2nc3ccccc3nc12	0%	11%	45µM*	4%	-4%
COc1ccccc1CNC(=O)CCn1c(=O)c2ccccc2n(CC(=O)Nc2cc(Cl)ccc2C)c1=O	3%	nt	0%	nt	nt
Cc1cccc(C)c1NC(=O)CSc1nnc(-c2ccco2)c(-c2ccco2)n1	?	-20%	1.8µM*	13%	8%
O=C(OCC(=O)c1cccs1)c1ccccc1	-4%	-4%	4%	16µM*	3%
CCOC(=O)CCC(=O)OC1C(OC2C(C)C(OC3CC(C)(OC)C(O)C(C)O3)C(C)C(=O)OC(CC)C(C)(O)C(O)C(C)C(=O)C(C)CC2(C)O)OC(C)CC1N(C)C (stereo not drawn)	2%	nt	nt	nt	nt
CCOC(=O)c1c(C)oc2c1C(=O)c1ccccc1C2=O	-6%	-11%	-19%	-8%	?
O=C(/C=C/Nc1ccccc1F)c1cccs1	?	0%	-15%	16µM*	-25%
Cc1cccc(NC(=O)c2ccc(-n3cccn3)c([N+](=O)[O-])c2)c1	-8%	7%	40µM*	1%	-21%
C#CCOCCOCCOCCNc1nc(N2CCN(C(=O)[C@H](CCC(=O)O)n3cc(C(N)Cc4ccc(O)cc4)nn3)CC2)nc(N2CCN(C(=O)[C@H](Cc3ccc(O)cc3)n3cc(C(N)CC(C)C)nn3)CC2)n1 (stereo partly drawn)	nt	nt	14µM*	-1%	nt
COc1ccc(CCN(C)CCC(=O)Nc2cc(C)ccc2C)cc1OC	-16%	-7%	30%	-4%	-4%
COc1ccccc1Nc1sc(C(=O)c2ccc(C)cc2C)c(N)c1S(=O)(=O)c1ccccc1	4%	nt	3%	nt	nt
COc1ccc(NC(=O)CN(C)CC(=O)c2[nH]c(C)c(C(C)=O)c2C)cc1	3%	14%	?	nt	2%
O=C(CCS(=O)(=O)c1ccc(Br)cc1)Nc1cc(F)ccc1F	-8%	-4%	13µM*	1%	0%

Screening results: PubChem, National Center for Advancing Translational Sciences (NCATS)
